Screening data (PubChem BioAssay)
PfHsp90 yeast 2 = growth inhibition of yeast expressing Plasmodium Hsp90; S. cerevisiae expressing PfHsp90, BacTiter-Glo ATP, 48 h; yeast lacking PDR1 and PDR3 efflux regulators; inhibition, % at 9.4 µM; 310,000 compounds, 0.32% hits; AID 504621;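 active means every replicate shows inhibition above about 80%, whatever the replicate mean, limit read from the data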
TIM10 inh = TIM10 yeast growth inhibition; S. cerevisiae TIM10 strain growth, BacTiter-Glo luminescence, 24 h; inhibition, % at 10 µM; 330,000 compounds, 1.4% hits; AID 463195;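 active means inhibition of 40% or more at the single tested concentration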;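 further: wild-type TIM10 isogenic control strain grown at permissive 25 °C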
tim10-1 inh = inhibits growth of tim10-1 mutant yeast | inhibition, % at 20 µM | AID 463190 | S. cerevisiae tim10-1 ts strain growth, BacTiter-Glo, 24 h | 330,000 compounds, 2.2% hits;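 active means inhibition of at least 40%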;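 further: mutant grown at 25 °C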
NLRP3 yeast inh = blocks the NALP3 inflammasome reconstituted in yeast; 330,000 compounds, 0.39% hits; inhibition, % at 10 µM; Yeast reconstituted NLRP3/ASC/caspase-1, beta-gal luminescence, 24 h;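 active means inhibition of 50% or more; inactive means inhibition below 50%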
tim23-1 inh = tim23-1 yeast growth inhibition. AID 463212. inhibition, % at 20 µM. S. cerevisiae tim23-1 growth, BacTiter-Glo luminescence, 24 h. 330,000 compounds, 1.3% hits;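 active means growth inhibition of the mutant yeast at or above 50%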;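 further: temperature-sensitive mutant grown at 25 °C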
tim10-1 conf = tim10-1 yeast growth inhibition, confirmed; shares compounds with tim10-1 inh; S. cerevisiae tim10-1 ts strain growth, BacTiter-Glo, 24 h; inhibition, % at 20 µM; 7,400 compounds, 56% hits; AID 463213;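 active means inhibition of yeast growth at or above a set limit in either of two repeat tests at 20 µM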;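 further: tim10-1 mutant grown at permissive 25 °C to find synthetic lethal compounds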
tim10 confirm = confirmation of TIM10 yeast growth inhibitors; S. cerevisiae tim10 strain growth, BacTiter-Glo luminescence, 24 h; 4,600 compounds, 63% hits; shares compounds with TIM10 inh; inhibition, % at 10 µM;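 active means inhibition of yeast growth at or above a set limit in either of two replicates at 10 µM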; further: this counterscreen used the strain with wild-type TIM10
tim23-1 confirm = tim23-1 yeast growth inhibition, confirmed | inhibition, % at 20 µM | S. cerevisiae tim23-1 growth, BacTiter-Glo luminescence, 24 h | shares compounds with tim23-1 inh | AID 463218 | 4,400 compounds, 83% hits;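 active means inhibition above about 39% in either of two replicate wells at 20 µM, limit read from the data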;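 further: temperature-sensitive tim23-1 mutant grown at 25 °C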
Of the large screens only hits and unclear results are named; the others gave an inactive call (follow-up assays come after a bar, where shown). A selection: hits, their analogues and other compounds. The true share with any hit is near 3.7%.

O=C(c1ccc(S(=O)(=O)Cc2cc(F)ccc2F)c([N+](=O)[O-])c1)N1CCCC1	none
Cc1ccc(/C=C/C(=O)NC2CCCCCCC2)o1	TIM10 inh 46, tim10-1 inh 55, tim23-1 inh 52 | tim10-1 conf 57 | tim10 confirm 38 | tim23-1 confirm 58
CCOC(=O)/C=C/C(=O)OCC(=O)Nc1ccc(Cl)cc1Cl	tim10-1 inh 47, tim23-1 inh 54 | tim10-1 conf 46 | tim23-1 confirm 73
Cc1cccc(/C(N)=N/OC(=O)N2c3ccccc3Sc3ccccc32)c1	TIM10 inh 83, tim10-1 inh 65, tim23-1 inh 60 | tim10-1 conf 52 | tim10 confirm inactive | tim23-1 confirm 45
Cc1oc2c(C)c(O)ccc2c(=O)c1-c1cnn(-c2ccccc2)c1	none
Cc1cc(C)c2c(CCl)cc(=O)oc2c1	TIM10 inh 42, tim10-1 inh 49, tim23-1 inh 62 (no result: PfHsp90 yeast 2) | tim10-1 conf 40 | tim10 confirm 40 | tim23-1 confirm 53
COc1ccc(N2CCN(Cc3nc(N)nc(Nc4ccc(C)c(Cl)c4)n3)CC2)cc1	none
Cc1c(Cl)cccc1N=Cc1ccc([N+](=O)[O-])s1	PfHsp90 yeast 2 112, TIM10 inh 83, tim10-1 inh 67, tim23-1 inh 65 | tim10-1 conf 61 | tim10 confirm 65 | tim23-1 confirm 76
Cc1ccc(/C(N)=N/OC(=O)/C=C/c2ccccc2)cc1	TIM10 inh 72, tim10-1 inh 60, tim23-1 inh 67 | tim10-1 conf 47 | tim10 confirm 78 | tim23-1 confirm 77
Cc1cc(C)c(S(=O)(=O)c2ccccc2)c(OC(=O)c2cc(F)c(F)cc2Cl)n1	TIM10 inh 45, tim10-1 inh 48, tim23-1 inh 66 | tim10-1 conf 33 | tim10 confirm inactive | tim23-1 confirm 72
CC1CCCCN1C(=O)CN1CCN(S(=O)(=O)c2ccc(Br)cc2Cl)CC1 (centres undefined)	tim10-1 inh 43, tim23-1 inh 52 | tim10-1 conf inactive | tim23-1 confirm 43
O=C(Nc1nc(-c2cccs2)c(C(=O)C(F)(F)F)s1)c1ccccc1	tim10-1 inh 61, tim23-1 inh 69 | tim10-1 conf 50 | tim23-1 confirm 70
O=C(Nc1csc([N+](=O)[O-])c1)Nc1ccccc1Cl	TIM10 inh 54, tim10-1 inh 51, tim23-1 inh 66 | tim10-1 conf 49 | tim10 confirm 67 | tim23-1 confirm 56
CCC(C)n1c(SCC(=O)Nc2cc(C)on2)nc2ccccc2c1=O (centres undefined)	none
CCOc1cccc(NC(=O)/C(C#N)=C\c2cccnc2)c1	TIM10 inh 52, tim10-1 inh 61, tim23-1 inh 81 | tim10-1 conf 40 | tim10 confirm 48 | tim23-1 confirm 79
CCCCn1c(N)c(N(CC)C(=O)c2ccc(C#N)cc2)c(=O)[nH]c1=O	none
COc1ccc(C2=NOC(C(=O)N3CCCc4ccccc43)C2)cc1 (centres undefined)	none
Cc1ccc(CN2C(=O)COc3cc(NS(C)(=O)=O)ccc32)cc1	none (no result: TIM10 inh, tim10-1 inh, NLRP3 yeast inh, tim23-1 inh)
C/C(=N\NC(=S)Nc1c(C)cccc1C)c1ccc(O)cc1	none
CC(NC(=O)c1cc(-c2ccncc2)nc2ccc(Br)cc12)C1CCCO1 (centres undefined)	none
Cc1nonc1C(=O)N/N=C/c1ccccc1	none
CCN(CC)CCN(C(=O)CCS(=O)(=O)c1ccccc1)c1nc2cc(C)cc(C)c2s1	TIM10 inh 44, tim10-1 inh 51, tim23-1 inh 55 | tim10-1 conf inactive | tim10 confirm 30 | tim23-1 confirm 39
Cc1[nH]c2ccccc2c1C(=O)CN1CCN(C/C=C/c2ccccc2)CC1	none
CCn1ncc([N+](=O)[O-])c1C(=O)Nc1nc2cccc(C)c2s1	tim10-1 inh 47, tim23-1 inh 51 | tim10-1 conf inactive | tim23-1 confirm 50
CCCn1c2c(c(O)c(C(=O)Nc3nccs3)c1=O)CCCC2	none
O=C(/C=C/c1ccccc1O)c1ccco1	tim10-1 inh 44, tim23-1 inh 52 | tim10-1 conf 35 | tim23-1 confirm 50
N/C(Cc1ccc(Cl)cc1Cl)=N\OC(=O)Cc1ccccc1	TIM10 inh 86, tim10-1 inh 52, tim23-1 inh 75 | tim10-1 conf inactive | tim10 confirm 88 | tim23-1 confirm 61
O=C1NC(c2cccc3ccccc23)Nc2ccc(Cl)cc21 (centres undefined)	none (no result: TIM10 inh, tim10-1 inh, NLRP3 yeast inh, tim23-1 inh)
CCc1ccc(S(=O)(=O)/N=C2\C=C(NS(=O)(=O)c3ccccc3)C(=O)c3ccccc32)cc1	none
O=Nc1ccc(NOC(=O)c2ccccc2)cc1	TIM10 inh 46, tim10-1 inh 44, tim23-1 inh 59 | tim10-1 conf 54 | tim10 confirm 53 | tim23-1 confirm 70
COc1cc(/C=C2\C(=O)ON=C2c2ccccc2)cc(Br)c1O	none
c1ccc(-c2nc3nonc3nc2-c2ccccc2)cc1	TIM10 inh 64, tim10-1 inh 80, tim23-1 inh 61 | tim10-1 conf 72 | tim10 confirm 57 | tim23-1 confirm 84
CCCCCCCC(=O)N/N=C/c1cccnc1	none
O=c1oc(Cl)c(Cl)c2ccccc12	tim10-1 inh 45, tim23-1 inh 64 | tim10-1 conf inactive | tim23-1 confirm 88
C#CCOCCOCCOCCNc1nc(N2CCN(C(=O)CCCCCCCCCCNC(=O)[C@H](CCCCN)n3cc(CCCC(=O)O)nn3)CC2)nc(N2CCN(C(=O)CCCCCCCCCCNC(=O)[C@H](CCCN=C(N)N)n3cc(C[C@@H](C)CC)nn3)CC2)n1	tim10-1 inh 44, tim23-1 inh 52 | tim10-1 conf 38 | tim23-1 confirm 53
COc1ccc(/C(N)=N/OC(=O)/C=C/c2ccccc2)cc1	TIM10 inh 61, tim10-1 inh 62, tim23-1 inh 80 | tim10-1 conf 41 | tim10 confirm 68 | tim23-1 confirm 72
Cc1ccccc1/C(N)=N/OC(=O)/C=C/c1ccccc1	TIM10 inh 76, tim10-1 inh 76, tim23-1 inh 73 | tim10-1 conf 52 | tim10 confirm 68 | tim23-1 confirm 56
C=CCn1c(O)c(/C=C2\C=NN=C2c2ccccc2)sc1=S	tim10-1 inh 43, tim23-1 inh 51 | tim10-1 conf 35 | tim23-1 confirm 51
O=C(Nc1cccc(-c2cccc(F)c2)c1)C1CCN(Cc2ccc(CO)o2)CC1	none
O=c1oc(-c2ccccc2Br)nc2ccccc12	tim10-1 inh 49, tim23-1 inh 59 | tim10-1 conf 40 | tim23-1 confirm 71
